Bioassay records (PubChem)
Lassa entry inh: Lassa virus entry inhibition; Lassa virus pseudotype entry inhibition, cell reporter; Potency, µM (series often up to 37.9 µM), hits mostly inhibitors; hit rate 1.2% among 300,000; AID 540256; calls by dose curve; tested in HEK293 cells; further: nearly all actives have a fitted effect of over 50% in size
Pf growth 48h: inhibits P. falciparum growth in the first generation, 48 h. P. falciparum luciferase growth in erythrocytes, 48 h. Potency, µM (highest dose often 28.7 µM), usual class: inhibitors. hit rate 5.9% among 310,000
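Cell-based growth assay: transgenic P. falciparum expressing firefly luciferase, cultured in red cells within RPMI 1640 containing 0.5% w/v Albumax, 24 mM bicarbonate and gentamycin. A drop in luciferase activity indicates inhibition.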
HCMV inh: human cytomegalovirus inhibition; hit rate 4.5% among 410,000; activity change, negative = inhibition, % at 57.5 µM; HFF cells, HCMV-luciferase reporter, 72 h; active compounds read low; in the data active means activity change below about -60%; inconclusive means no clear call, values can overlap the other calls; inactive means above about -39%
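Human foreskin fibroblasts infected with luciferase-reporter HCMV at MOI 1 PFU/cell, compounds at two doses. Luciferase measured 72 h post infection; normalized to buffer-only basal and Salinomycin (10uM) controls.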
HCV inh: inhibitors of hepatitis C virus infection; Huh7.5.1 HCVcc-Cre infection, luciferase reporter, 44 h; Potency, µM (titrated, usually from 41.8 µM), actives largely listed as inhibitors; hit rate 3.4% among 340,000; AID 651820
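Reporter virus HCVcc-Cre (~0.5 moi) infects cells exposed to compound; seeding density 1,000 cells/well with 4 h settling beforehand. Luminescence, 15 sec read, taken 44 h post-infection following a 15 min RT substrate incubation.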
Pf growth 96h: P. falciparum growth inhibition at 96 hour, primary screen for plastid delayed-death inhibitors. AID 504834. Potency, µM (titrated, usually from 28.7 µM), actives largely listed as inhibitors. hit rate 6.9% among 320,000. P. falciparum luciferase reporter growth, 96 h
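Cell-based qHTS: luciferase-tagged P. falciparum in erythrocytes (2% hematocrit, 0.05% parasitemia final) incubated with compounds for 96 hours, 37 C, 5% CO2; luciferase detection reagent then added and luminescence measured.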
MARV entry inh: blocks Marburg virus binding to or entry into cells; Marburg virus pseudotyped entry inhibition, cell reporter; Potency, µM (doses to about 37.8 µM), actives largely listed as inhibitors; hit rate 1.8% among 300,000; AID 540276; calls by dose curve; tested in HEK293 cells
Of the large screens only hits and unclear results are named; the others gave an inactive call. In the library only some 14% were active in any assay of this set; here they are far more common. Unless noted, the call rests on the fitted dose curve; in most records, active means well fitted inhibition curve with a large enough effect; inconclusive means small, poorly fitted or top-dose-only effect, or another doubt; inactive means no such curve, though single readings can be large or run the other way.

CCn1c(=O)n(CC)c2cc(N3CCCC3)c(NC(=O)c3ccccc3F)cc21	Lassa entry inh inconclusive, Pf growth 48h inconclusive, HCV inh 12.6µM, Pf growth 96h 1.31µM, MARV entry inh inconclusive
Cc1ccc(C)c(CN2C(=O)c3ccccc3S(=O)(=O)c3ccc(C(=O)NCCCN4CCCC(C)C4)cc32)c1 (stereo not drawn)	Lassa entry inh inconclusive, MARV entry inh inconclusive (no result: Pf growth 48h, HCV inh, Pf growth 96h)
CCn1c2ccccc2c2cnc(N=CN(C)C)c(C#N)c21	Pf growth 48h inconclusive, HCMV inh -70, HCV inh 13µM, Pf growth 96h inconclusive, MARV entry inh inconclusive
Cc1cccc(OCc2nnc(SCC(=O)c3cccs3)n2C)c1C	Pf growth 96h 8.3µM (no result: HCV inh)
Cc1noc(C)c1S(=O)(=O)N1CCC(C(=O)NCCC2=CCCCC2)CC1	HCMV inh -102, HCV inh inconclusive, MARV entry inh inconclusive
CCCc1cc(=O)[nH]c(SCc2nc(-c3ccc(OCC)cc3)no2)n1	none (no result: Pf growth 48h, HCV inh, Pf growth 96h, MARV entry inh)
Cc1cccc(C2c3[nH]c4ccccc4c3CCN2Cc2cccn2-c2ncccn2)c1 (stereo not drawn)	Lassa entry inh 11.2µM, Pf growth 48h inconclusive, MARV entry inh inconclusive
Cc1ccc(C)c(NC(=S)NCc2ccc3[nH]c4c(c3c2)CCCC4)c1	Lassa entry inh inconclusive, Pf growth 48h 13.1µM, HCMV inh inconclusive, HCV inh inconclusive, Pf growth 96h 13.1µM, MARV entry inh inconclusive
c1ccc(C2c3[nH]c4ccccc4c3CCN2Cc2cccn2-c2ccccn2)nc1 (stereo not drawn)	Pf growth 48h inconclusive, HCV inh inconclusive, Pf growth 96h inconclusive (no result: Lassa entry inh, MARV entry inh)
Cc1ccc(S(=O)(=O)c2cc3c(=O)n4ccccc4nc3n(C3CCCC3)c2=N)cc1	Pf growth 48h 5.2µM, HCV inh 5µM
CC1Sc2ccc(S(=O)(=O)CCC(=O)NC3CCCC(C)C3C)cc2NC1=O (stereo not drawn)	HCV inh inconclusive (no result: Lassa entry inh, MARV entry inh)
Cc1nn(-c2ccccc2)c(OC(=O)c2ccccc2Br)c1S(=O)(=O)c1ccccc1	none (no result: Pf growth 48h, HCV inh, Pf growth 96h)
Cc1cccc(C)c1NC(=O)C1(C)CSCC(=O)N1CCC(C)C (stereo not drawn)	none (no result: Lassa entry inh, Pf growth 48h, HCV inh, Pf growth 96h, MARV entry inh)
O=C(Nc1ccc(N2CCN(C(=O)c3ccco3)CC2)c(Cl)c1)c1cc2ccccc2o1	Lassa entry inh inconclusive, Pf growth 48h 2.9µM, HCMV inh -99, HCV inh 3.5µM, MARV entry inh inconclusive
COc1ccc(-c2ncncc2-c2ccccc2)c(O)c1	Pf growth 48h inconclusive, HCMV inh inconclusive, Pf growth 96h inconclusive (no result: Lassa entry inh, MARV entry inh)
CCCCCCCCCCOC(=O)Cn1c(COc2ccc(Cl)cc2)[n+](C)c2ccccc21	Pf growth 48h inconclusive, HCV inh inconclusive, Pf growth 96h inconclusive (no result: Lassa entry inh, MARV entry inh)
COCCCNC(c1ccccc1)c1ccncc1 (stereo not drawn)	Pf growth 96h 2.6µM
CC(C)(O)C(Cl)(Cl)Cl	Pf growth 48h 2.69µM, Pf growth 96h 1.69µM (no result: Lassa entry inh, HCMV inh, HCV inh, MARV entry inh)
C[C@H](O)C#Cc1cnc2c(c1)C(=O)N([C@H](C)CO)C[C@@H](C)[C@@H](CN(C)Cc1ccc(-c3ccccc3)cc1)O2	HCMV inh -70.9 (no result: Lassa entry inh, Pf growth 48h, HCV inh, Pf growth 96h, MARV entry inh)
CCOc1ccc(Br)cc1C1=NN(C(C)=O)C(c2ccc([N+](=O)[O-])s2)O1 (stereo not drawn)	Pf growth 48h 9.28µM, HCV inh inconclusive, Pf growth 96h inconclusive (no result: Lassa entry inh, MARV entry inh)
O=c1c2ccccc2sn1-c1cccc(Cl)c1	none (no result: Lassa entry inh, Pf growth 48h, HCV inh, Pf growth 96h, MARV entry inh)
CCOc1ccc2nc(NC(=O)c3ccc(OCC4CCCO4)cc3)sc2c1 (stereo not drawn)	Pf growth 48h 8.28µM, HCMV inh inconclusive, HCV inh 3.98µM, Pf growth 96h inconclusive
Cc1csc(NC(=O)CSc2nnc(-c3ccc(S(=O)(=O)N4CCCC4)cc3)o2)n1	Pf growth 48h 5.9µM (no result: Pf growth 96h)
CCCCCCCN1C(Nc2ccccc2)=NC[C@@H]1Cc1ccccc1	Pf growth 48h inconclusive, HCMV inh inconclusive, HCV inh inconclusive, Pf growth 96h 5.2µM (no result: Lassa entry inh, MARV entry inh)
COc1cc(OC)c(C(=O)OCC(=O)NC23CC4CC(CC(C4)C2)C3)cc1OC	none (no result: Pf growth 48h, Pf growth 96h)
CCOc1ccc(CN(CCO)CCO)cc1[N+](=O)[O-]	HCMV inh -67.8
COc1cccc2c1C(=O)c1c(O)c3c(c(O)c1C2=O)CC(O)(C(C)=O)CC3OC1CC(N(C)C)C(O)C(C)O1 (stereo not drawn)	Lassa entry inh inconclusive, HCMV inh -98, HCV inh 0.56µM, MARV entry inh inconclusive (no result: Pf growth 48h, Pf growth 96h)
CCS(=O)(=O)N1Cc2ccccc2CC1C(=O)NCCc1c[nH]c2ccccc12 (stereo not drawn)	Lassa entry inh inconclusive, Pf growth 48h inconclusive, Pf growth 96h inconclusive
O=c1oc2c3c4c(cc2cc1-c1nc2ccccc2[nH]1)CCCN4CCC3	none (no result: Lassa entry inh, Pf growth 48h, HCMV inh, HCV inh, Pf growth 96h)
CC1CCCC(C)N1C(=O)CSc1nnnn1-c1cccc2c1CCCC2 (stereo not drawn)	Pf growth 48h inconclusive, Pf growth 96h inconclusive
O=C(Nc1ccc(Br)cc1F)c1cc(S(=O)(=O)NC2CCCCC2)ccc1F	Lassa entry inh inconclusive (no result: Pf growth 48h, HCV inh, Pf growth 96h, MARV entry inh)
NC(=O)CC(NC(=O)Cc1ccc(Br)cc1)c1ccc(NCc2ccc(F)cc2)c([N+](=O)[O-])c1 (stereo not drawn)	Pf growth 48h inconclusive, HCV inh 11.2µM (no result: Lassa entry inh, MARV entry inh)
COC(=O)c1ccc(NC(=O)C(C)N2Cc3ccccc3C2=O)cc1 (stereo not drawn)	none (no result: Pf growth 48h, HCV inh, Pf growth 96h, MARV entry inh)
O=C(NCCC1=CCCCC1)c1ccc2c(c1)N(Cc1ccc(Cl)cc1)C(=O)c1ccccc1S2(=O)=O	Lassa entry inh inconclusive, MARV entry inh 11µM (no result: Pf growth 48h, HCV inh, Pf growth 96h)
CCC(C)(C)n1nnnc1C(c1ccc2ncccc2c1)N1CCN2CCCC2C1 (stereo not drawn)	Pf growth 48h 10.4µM
COc1ccc2sc(N(Cc3cccnc3)C(=O)C3CCCCC3)nc2c1	Lassa entry inh inconclusive (no result: Pf growth 48h, HCV inh, Pf growth 96h, MARV entry inh)
C=CCn1c(SCC(=O)NC(N)=O)nnc1-c1cc2c(s1)CCC(CC)C2 (stereo not drawn)	none
COc1ccc2c(c1)[C@@H](NC(=O)c1c(C)noc1C)[C@H](C)[C@@H](c1ccccc1)N2Cc1cccc(F)c1	none (no result: Lassa entry inh, Pf growth 48h, HCV inh, Pf growth 96h, MARV entry inh)
CCOC(=O)c1cnc2ccc(OCC)cc2c1N1CCN(c2cccc(Cl)c2)CC1	none (no result: Pf growth 48h, HCV inh, Pf growth 96h)
